In PubChem BioAssay:
“And” between values parts separate entries of the source, which are not always exact repeats. Identical values can stand only once. Results filed as inconclusive are left out. The source made the active and inactive calls. Unless noted, how the calls were made is not given here. Non-standard residues stand in square brackets, D forms with d. Residues, ends and D or L forms follow the SMILES beside them. pGlu = O=C1CC[C@@H](C(=O)O)N1; Thz = O=C(O)[C@@H]1CSCN1

Legend:
[1] = circadian clock period modulators, cell-based, LOPAC library, luminescence reporter (AID 2774); details: circadian reporter cells, at 7 µM, actives lie on both sides;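 further: values are relative to mean of DMSO wells on each plate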
[2] = test system: Hepatitis C virus NS3 helicase; assay: HCV NS3 helicase inhibitors, primary screen, biochemical, fluorescence polarization, LOPAC1280 library (AID 687035; in the data active means inhibition above about 37%); details: Purified HCV NS3 helicase, Cy5-dT15 ssDNA binding fluorescence polarization; stronger effect = higher value; concentration not given here
[3] = Cy5 fluorescence quenching or enhancement artefacts, artefact control for HCV NS3 helicase inhibitor project, biochemical, LOPAC1280 (AID 687037); details: Cy5-DNA-NS3h complex fluorescence interference counterscreen
[4] = growth inhibition of DIPG glioma cells, dose response, cell-based, JHH-DIPG-1, MIPE4.0, CellTiter-Glo, qHTS (AID 1347062; cut-off not given, nearly all actives have AC50 up to about 27 µM;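 on AC50: cells exposed to compound for two days before readout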); details: JHH-DIPG-1 viability, CellTiter-Glo ATP luminescence
[5] = growth inhibition of DIPG glioma cells, dose response, cell-based, SU-DIPG-XIII, MIPE5.0, CellTiter-Glo, qHTS (AID 1347064; cut-off not given, nearly all actives have AC50 up to about 23 µM); details: SU-DIPG-XIII viability, CellTiter-Glo ATP luminescence
[6] = viability loss in pontine glioma line – cell-based, SU-DIPG-XXV, MIPE5.0, CellTiter-Glo, qHTS, dose response (AID 1347065; cut-off not given, nearly all actives have AC50 up to about 26 µM;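 further: cells exposed to compound for 48 hours before ATP readout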); details: CellTiter-Glo ATP luminescence
[7] = SU-DIPG-VI glioma cell viability, MIPE4.0 library, CellTiter-Glo luminescence, qHTS (AID 1347066; cut-off not given, nearly all actives have AC50 up to about 30 µM;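 further: cells exposed to compound for 48 hours before readout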); details: CellTiter-Glo ATP luminescence
[8] = JHH-DIPG-1 glioma cell viability, MIPE5.0 library, CellTiter-Glo luminescence, qHTS (AID 1347067; cut-off not given, nearly all actives have AC50 up to about 26 µM;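 further: cells exposed to compound for 48 hours before readout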); details: JHH-DIPG-1 glioma viability, CellTiter-Glo ATP luminescence
[9] = SU-DIPG-XXV glioma cell viability, MIPE5.0 library, qHTS (AID 1347068; cut-off not given, nearly all actives have IC50 up to about 30 µM)
[10] = phospholipid biosynthesis inhibitors in animal cells, primary screen, cell-based, LOPAC library, screen 4 (AID 1347384); details: phospholipid biosynthesis inhibition screen, at 10 µM
[11] = target: NAD(+) hydrolase SARM1 (Homo sapiens) (UniProt Q6SZW1); assay: SARM1 TIR NADase inhibitors, cell lysate, NAD-Glo luminescence (AID 1508614;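 active means compound whose remaining NAD level is above about 45 nM, limit read from the data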); details: SAM-TIR HEK293T lysate NADase, at 1 µM, stronger effect = higher value
Sequence of NAD(+) hydrolase SARM1 (Homo sapiens) (Q6SZW1 whole entry, looked up): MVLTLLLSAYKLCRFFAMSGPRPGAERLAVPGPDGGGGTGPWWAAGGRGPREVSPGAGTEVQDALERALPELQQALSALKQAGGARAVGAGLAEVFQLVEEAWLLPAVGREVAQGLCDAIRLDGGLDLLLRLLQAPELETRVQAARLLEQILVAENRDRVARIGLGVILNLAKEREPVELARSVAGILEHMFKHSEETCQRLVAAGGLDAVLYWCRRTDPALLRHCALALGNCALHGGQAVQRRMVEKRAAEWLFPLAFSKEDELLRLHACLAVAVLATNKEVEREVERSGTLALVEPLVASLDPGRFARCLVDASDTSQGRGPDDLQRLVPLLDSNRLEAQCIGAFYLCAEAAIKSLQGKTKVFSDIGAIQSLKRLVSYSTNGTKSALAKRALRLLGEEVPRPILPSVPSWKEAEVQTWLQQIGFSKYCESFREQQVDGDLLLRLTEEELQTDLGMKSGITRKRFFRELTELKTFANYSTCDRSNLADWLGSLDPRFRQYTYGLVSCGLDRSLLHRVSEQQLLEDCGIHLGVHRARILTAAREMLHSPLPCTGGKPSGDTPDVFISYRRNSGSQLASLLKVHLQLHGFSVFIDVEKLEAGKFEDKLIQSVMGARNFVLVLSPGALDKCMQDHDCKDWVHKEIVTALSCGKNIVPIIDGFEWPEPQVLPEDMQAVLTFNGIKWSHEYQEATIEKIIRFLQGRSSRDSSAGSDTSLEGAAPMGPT

[12] = viability rescue of complex I mutant cybrids, primary screen, cell-based, galactose medium, ATP luminescence (AID 1645843;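 active means z-score of at least 1.8 in each of two replicates, scored against plate mean and spread of sample wells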;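 further: positive z means more ATP and so rescue of galactose-driven cybrid death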); details: complex I mutant cybrid cells, 72 h, stronger effect = higher value
[13] = growth inhibition of DIPG glioma cells, dose response, cell-based, SU-DIPG-XVII, MIPE5.0, CellTiter-Glo, qHTS (AID 1347060; cut-off not given, nearly all actives have AC50 up to about 26 µM); details: SU-DIPG-XVII viability, CellTiter-Glo ATP luminescence
[14] = growth inhibition of DIPG glioma cells, dose response, cell-based, SU-DIPG-IV, MIPE4.0, CellTiter-Glo, qHTS (AID 1347063; cut-off not given, nearly all actives have AC50 up to about 30 µM;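 further: compound exposure lasted 48 hours before the viability readout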); details: SU-DIPG-IV viability, CellTiter-Glo ATP luminescence
[15] = target: Mitogen-activated protein kinase 7 (Homo sapiens) (UniProt Q13164); assay: ERK5 transactivation activators in reporter cells, primary screen, cell-based, HTS (AID 1508626;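 active means luciferase signal above three times the same-plate solvent-only control wells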;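 further: luciferase driven by Gal4-ERK5 fusion binding five Gal4 sites before minimal TATA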); details: HeLa Gal4-ERK5 transactivation, 18 h, at 5 µM, stronger effect = higher value
Sequence of Mitogen-activated protein kinase 7 (Homo sapiens) (Q13164 whole entry, looked up, the tested form may be a part): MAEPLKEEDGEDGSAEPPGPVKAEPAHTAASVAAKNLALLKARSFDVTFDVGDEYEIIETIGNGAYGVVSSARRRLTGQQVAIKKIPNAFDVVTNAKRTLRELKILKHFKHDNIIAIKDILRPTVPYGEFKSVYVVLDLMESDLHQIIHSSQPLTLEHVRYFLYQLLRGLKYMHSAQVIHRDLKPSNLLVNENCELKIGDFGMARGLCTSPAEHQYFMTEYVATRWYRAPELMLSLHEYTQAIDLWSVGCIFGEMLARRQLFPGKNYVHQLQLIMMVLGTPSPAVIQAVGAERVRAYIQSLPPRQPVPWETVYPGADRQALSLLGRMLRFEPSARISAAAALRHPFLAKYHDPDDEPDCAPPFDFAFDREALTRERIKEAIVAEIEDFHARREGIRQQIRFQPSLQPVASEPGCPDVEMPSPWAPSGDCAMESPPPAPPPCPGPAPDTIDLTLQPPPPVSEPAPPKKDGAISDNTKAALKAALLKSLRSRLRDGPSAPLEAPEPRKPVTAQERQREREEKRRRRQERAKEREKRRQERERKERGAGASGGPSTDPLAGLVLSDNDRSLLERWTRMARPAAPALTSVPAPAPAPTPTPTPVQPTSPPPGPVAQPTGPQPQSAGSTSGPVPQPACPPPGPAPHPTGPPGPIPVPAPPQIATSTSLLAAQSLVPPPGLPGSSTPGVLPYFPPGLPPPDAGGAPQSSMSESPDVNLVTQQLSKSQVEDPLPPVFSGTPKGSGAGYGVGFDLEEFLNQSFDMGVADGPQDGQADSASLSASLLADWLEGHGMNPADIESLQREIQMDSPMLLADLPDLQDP

[16] = test system: Neuropilin-2 / VEGF-C interaction (human); assay: inhibitors of NRP2–VEGF-C binding, biochemical, microplate binding format, z-score (AID 743281); details: microplate NRP2/VEGF-C binding assay; stronger effect = lower value
[17] = growth inhibition of DIPG glioma cells, dose response, cell-based, SU-DIPG-XIII, MIPE4.0, CellTiter-Glo, qHTS (AID 1347061; cut-off not given, nearly all actives have AC50 up to about 37 µM;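 further: cells exposed to compound for 48 hours before readout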); details: SU-DIPG-XIII viability, CellTiter-Glo ATP luminescence
[18] = modifiers of HSF1 nuclear foci, imaging, Selleck Cancer Library (AID 1347162; in the data active means plate-normalised HSF1 focus index below about 0.46); details: human cells, at 10 µM; SSMD: measured here: HSF1 foci SSMD mean; cell count: measured here: cell number; plate-normalised HSF1 focus index: stronger effect = lower value
[19] = test system: Aerobactin synthetase IucA (Klebsiella pneumoniae); assay: IucA aerobactin synthetase inhibitors, biochemical, Tocris library, absorbance (AID 1345561); details: purified IucA enzyme assay, absorbance (OD) read-out; stronger effect = lower value;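 tested at 8 µM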;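 further: 100% = enzyme without compound and 0% = no enzyme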

Cc1cnc(C(=O)NCCc2ccc(S(=O)(=O)NC(=O)NC3CCCCC3)cc2)cn1
inactive: period change [1] 0.035 h | inhibition [2] -1% | fluorescence ratio (interference) [3] 1 | outcome [4] | outcome [5] | outcome [6] | outcome [7] | outcome [8] | outcome [9] | outcome [10] | remaining NAD [11] 10 nM | z-score [12] 1.17 and 0.66 and 1.06

CC[C@H]1OC(=O)[C@H](C)[C@@H](O[C@H]2C[C@@](C)(OC)[C@@H](O)[C@H](C)O2)[C@H](C)[C@@H](O[C@@H]2O[C@H](C)C[C@H](N(C)C)[C@H]2O)[C@](C)(O)C[C@@H](C)CN(C)[C@H](C)[C@@H](O)[C@]1(C)O
inactive: outcome [13] | outcome [4] | outcome [14] | outcome [5] | outcome [6] | outcome [7] | outcome [8] | outcome [9] | remaining NAD [11] 10 nM | luciferase signal [15] 20 AU | z-score [12] 1.2

CN/C(=C\[N+](=O)[O-])NCCSCc1csc(CN(C)C)n1
inactive: z-score [16] 0.209 | remaining NAD [11] 10 nM

CN1CC(=O)N2[C@H](c3ccc4c(c3)OCO4)c3[nH]c4ccccc4c3C[C@@H]2C1=O
inactive: z-score [16] 1.08 | outcome [13] | outcome [17] | outcome [4] | outcome [14] | outcome [5] | outcome [6] | outcome [7] | outcome [8] | outcome [9] | remaining NAD [11] 10 nM | luciferase signal [15] 40 AU

CN(C)CCOc1ccc(/C(=C(/CCCl)c2ccccc2)c2ccccc2)cc1
-11.1: SSMD [18]
3260: cell count [18]
inactive: z-score [16] -0.537 | outcome [17] | outcome [4] | outcome [7] | plate-normalised HSF1 focus index [18] 0.417 | remaining NAD [11] 10 nM | z-score [12] -2.31
active: AC50 [6] 20.9 µM

COC(=O)C[C@](O)(CCCC(C)(C)O)C(=O)O[C@@H]1C(OC)=C[C@]23CCCN2CCc2cc4c(cc2[C@H]13)OCO4
inactive: outcome [16] | remaining activity [19] 98.2% | z-score [12] -0.84

Cc1c(C(=O)NN2CCCCC2)nn(-c2ccc(Cl)cc2Cl)c1-c1ccc(I)cc1
inactive: z-score [16] 0.177 | remaining activity [19] 112% | z-score [12] -1.88 and -0.83

CN(C)CCCC1(c2ccc(F)cc2)OCc2cc(C#N)ccc21 (stereo unspecified)
inactive: period change [1] -0.06 h | inhibition [2] -4% | fluorescence ratio (interference) [3] 1 | z-score [16] 0.0126 | remaining activity [19] 108% | outcome [14] | outcome [7] | outcome [10] | remaining NAD [11] 10 nM | luciferase signal [15] 68 AU

COc1ccc2[nH]c(S(=O)Cc3ncc(C)c(OC)c3C)nc2c1 (stereo unspecified)
inactive: outcome [16] | outcome [8] | outcome [9] | z-score [12] 0.665

C[C@H]1O[C@H](O[C@H]2[C@H](O)[C@@H](O)[C@@H](O[C@H]3[C@H](O)[C@@H](O)C(O)O[C@@H]3CO)O[C@@H]2CO)[C@H](O)[C@@H](O)[C@@H]1N[C@H]1C=C(CO)[C@@H](O)[C@H](O)[C@H]1O (stereo partly specified)
inactive: z-score [16] -1.33 | outcome [13] | outcome [17] | outcome [4] | outcome [6] | outcome [7] | outcome [8] | outcome [9] | remaining NAD [11] 10 nM | luciferase signal [15] 52 AU

NCC(O)c1ccc(O)c(O)c1 (stereo unspecified)
inactive: period change [1] 0.075 h | inhibition [2] -3% | fluorescence ratio (interference) [3] 0.9 | outcome [10] | z-score [12] -1.48 and -0.825

COc1ccc(C[C@H](C)NC[C@@H](O)c2ccc(O)c(NC=O)c2)cc1
inactive: z-score [16] -0.584 | remaining activity [19] 116% | z-score [12] -0.475

CN(C)CCc1c[nH]c2ccc(Cn3cncn3)cc12
active: AC50 [4] 20.9 µM | AC50 [14] 20.9 µM
inactive: outcome [16] | outcome [17] | outcome [7] | remaining NAD [11] 10 nM | luciferase signal [15] 52 AU | z-score [12] 0.12

Cc1cc2c(s1)Nc1ccccc1N=C2N1CCN(C)CC1
inactive: outcome [16] | outcome [13] | outcome [17] | outcome [4] | outcome [5] | outcome [6] | outcome [7] | outcome [9] | outcome [10] | remaining NAD [11] 10 nM | luciferase signal [15] 136 AU | z-score [12] -0.17 and -0.015
active: AC50 [8] 1.18 µM

C[C@@H](c1ncncc1F)[C@](O)(Cn1cncn1)c1ccc(F)cc1F
inactive: z-score [16] 1.15 | outcome [17] | outcome [14] | outcome [6] | outcome [7] | outcome [8] | outcome [9] | outcome [10] | remaining NAD [11] 10 nM | z-score [12] 0.365

O=C1CC[C@@H](C(=O)N2CSC[C@H]2C(=O)O)N1 ([pGlu]-[Thz]-OH)
inactive: z-score [16] -0.307 | remaining NAD [11] 10 nM

CNCC[C@H](Oc1cccc2ccccc12)c1cccs1
inactive: z-score [16] 0.369 and 0.383 | outcome [7] | remaining NAD [11] 10 nM | luciferase signal [15] 36 AU
active: AC50 [17] 1.32 µM

CCCCN1CCCC1CNC(=O)c1cc(C#N)c2ccccc2c1OC (stereo unspecified)
inactive: z-score [16] 1.01 | remaining activity [19] 113% | z-score [12] -0.605 and -0.3

CC(CCCCC(=O)Nc1ccc(C(F)(F)F)cc1)NCCc1cnc[nH]1 (stereo unspecified)
inactive: z-score [16] -0.258 | remaining activity [19] 92.5% | z-score [12] 0.675 and -0.77

O=C(c1ccc(OCCN2CCCCC2)cc1)c1c(-c2ccc(O)cc2)sc2cc(O)ccc12
2.22: SSMD [18]
inactive: period change [1] 0.135 h | inhibition [2] -6% | fluorescence ratio (interference) [3] 0.9 | remaining activity [19] 120% | outcome [13] | outcome [8] | plate-normalised HSF1 focus index [18] 1.11 | outcome [10] | remaining NAD [11] 10 nM | luciferase signal [15] 76 AU
6850: cell count [18]
